# Assay results taken from PubChem BioAssay (Tox21).
# Several values for one entry are separate records, joined by “and”; a condition that tells them apart may be missing. Identical values can stand only once. Records with an inconclusive call do not appear. A call without a number means that no potency is given here. Some compounds were tested as several samples or in several runs, with calls that do not always agree. Activity calls are given as the source filed them. The call rests on the fitted dose curve; in most records, active means well fitted curve in the direction sought with a large enough effect in the repeat runs; inconclusive means weak or mixed curves; inactive means no such curve, though single readings can be large; an effect the other way counts as inactive or inconclusive.
# How the values were obtained:
# [1] = Human pregnane X receptor (PXR) small molecule agonists, qHTS cell viability counter screen (AID 1346977); further: nearly all actives have a fitted effect of over 50% in size; further: potency means the concentration at half of the fitted maximal effect
# Procedure, shortened: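 Tox21 qHTS format; PXR-Luc HepG2, 2,000/well, charcoal-stripped FBS 5%. Cpd exposure 24hr. Read: CellTiter-Fluor fluorescence, multiplexed with luciferase.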
# [2] = Caspase-3/7 induction in HepG2 cells by small molecules, qHTS assay (AID 1346978); further: nearly all actives have a fitted effect of over 15% in size; further: potency means the concentration at half of the fitted maximal effect
# Procedure, shortened: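 Wild-type HepG2 cells (2,000/well) were settled 5 h at 37 C, 5% CO2, then exposed to compounds in DMSO for 17 h. Caspase-3/7 activity was read by luminescence 30 min after adding Caspase-Glo 3/7 reagent at room temperature.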
# [3] = Caspase-3/7 induction in CHO-K1 cells by small molecules, qHTS cell viability counter screen (AID 1346979); further: nearly all actives have a fitted effect of over 35% in size; further: potency means the concentration at half of the fitted maximal effect
# Procedure, shortened: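 CellTiter-Fluor viability check, qHTS format: wild-type CHO-K1, 16hr compound treatment, 1hr reagent incubation, fluorescence read.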
# [4] = Caspase-3/7 induction in CHO-K1 cells by small molecules, qHTS assay (AID 1346980); further: nearly all actives have a fitted effect of over 15% in size
# Procedure, shortened: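 Wild-type cells were seeded at 1,500 per well and settled 5 hr at 37 C, 5% CO2, then exposed to DMSO-dissolved compounds for 17 hr. Caspase-Glo 3/7 reagent was added, and luminescence was read after 30min at room temperature.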
# [5] = Caspase-3/7 induction in HepG2 cells by small molecules, qHTS cell viability counter screen (AID 1346981); further: nearly all actives have a fitted effect of over 30% in size; further: potency means the concentration at half of the fitted maximal effect
# Procedure, shortened: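 In this quantitative HTS counter screen, compounds delivered in DMSO were left on unmodified HepG2 cells for 16 hr at 37 C. Viability was then determined fluorometrically with CellTiter-Fluor, in parallel with caspase-3/7 induction in the same wells.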
# [6] = target: Nuclear receptor subfamily 1 group I member 2 (Homo sapiens) (UniProt O75469); experiment: Human pregnane X receptor (PXR) small molecule agonists, qHTS assay (AID 1346982); further: nearly all actives have a fitted effect of over 35% in size; further: potency means the concentration at half of the fitted maximal effect
# Chain of Nuclear receptor subfamily 1 group I member 2 (Homo sapiens) (O75469 whole entry, looked up): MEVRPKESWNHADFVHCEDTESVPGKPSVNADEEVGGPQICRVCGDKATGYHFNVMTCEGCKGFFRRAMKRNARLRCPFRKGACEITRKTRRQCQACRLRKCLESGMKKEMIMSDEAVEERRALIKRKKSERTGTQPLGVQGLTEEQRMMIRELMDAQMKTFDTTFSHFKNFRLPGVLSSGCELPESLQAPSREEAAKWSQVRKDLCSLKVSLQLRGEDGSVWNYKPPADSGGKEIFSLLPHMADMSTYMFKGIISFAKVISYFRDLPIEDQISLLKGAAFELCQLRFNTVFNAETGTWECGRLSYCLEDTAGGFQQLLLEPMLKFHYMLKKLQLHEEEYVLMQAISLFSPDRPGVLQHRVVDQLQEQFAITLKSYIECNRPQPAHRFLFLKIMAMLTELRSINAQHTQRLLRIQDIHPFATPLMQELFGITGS
# Procedure, shortened: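 Reporter HepG2 cells expressing PXR-Luc are cultured in charcoal-stripped FBS (5%), treated with compounds for 24 hr at 37 C, and assayed by ONE-Glo luminescence after 30 min at room temperature.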
# [7] = target: Nuclear receptor subfamily 1 group I member 2 (Homo sapiens) (UniProt O75469); experiment: CYP3A4 induction through human pregnane X receptor (PXR) by small molecules, qHTS assay (AID 1346984); further: nearly all actives have a fitted effect of over 40% in size; further: potency means the concentration at half of the fitted maximal effect
# Procedure, shortened: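 Induction measured in HepG2-based DPX-2 cells co-expressing human PXR and a CYP3A4 promoter-driven luciferase. After a 24-hour compound exposure, cells received CYP3A4 luciferin substrate at 3uM final for 3 hours, and light output was then recorded.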
# [8] = target: Nuclear receptor subfamily 1 group I member 2 (Homo sapiens) (UniProt O75469); experiment: Human pregnane X receptor (PXR) activation by small molecules, qHTS assay (AID 1346985); further: nearly all actives have a fitted effect of over 40% in size; further: potency means the concentration at half of the fitted maximal effect
# Procedure, shortened: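 DPX-2 cells (HepG2 co-transfected with a PXR response element and a CYP3A4-promoter luciferase construct) were seeded at 2,000 per well, rested 5 hr at 37C, then exposed to DMSO-dissolved compounds for 24 hr. Activation was read as luciferase luminescence.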
# [9] = target: Cytochrome P450 2D6 (Homo sapiens) (UniProt P10635); experiment: Cytochrome P450 Family 2 Subfamily D Member 6 (CYP2D6) small molecule antagonists: luciferase reporter qHTS assay (AID 1671196); further: nearly all actives have a fitted effect of over 50% in size; further: potency means the concentration at half of the fitted maximal effect
# Chain of Cytochrome P450 2D6 (Homo sapiens) (P10635 whole entry, looked up): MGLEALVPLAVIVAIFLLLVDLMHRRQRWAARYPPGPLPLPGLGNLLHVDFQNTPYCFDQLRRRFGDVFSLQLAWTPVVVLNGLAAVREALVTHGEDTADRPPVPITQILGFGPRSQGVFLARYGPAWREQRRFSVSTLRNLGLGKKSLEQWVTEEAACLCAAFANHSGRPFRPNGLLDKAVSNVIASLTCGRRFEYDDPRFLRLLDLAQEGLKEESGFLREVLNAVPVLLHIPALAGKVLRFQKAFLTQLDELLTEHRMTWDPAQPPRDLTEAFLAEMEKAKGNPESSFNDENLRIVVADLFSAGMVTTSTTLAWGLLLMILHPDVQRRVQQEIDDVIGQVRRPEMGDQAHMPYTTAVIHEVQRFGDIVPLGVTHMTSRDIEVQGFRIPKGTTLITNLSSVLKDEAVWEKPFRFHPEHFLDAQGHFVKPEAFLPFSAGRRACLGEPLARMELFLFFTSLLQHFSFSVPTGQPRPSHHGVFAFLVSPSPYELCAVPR
# Procedure, shortened: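 Test chemicals meet CYP2D6 plus proluciferin substrate (10 min, RT); NADPH regenerating solution then drives turnover for 1 h. Detection reagent halts the reaction; luminescence measured after 20 min.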
# [10] = target: Cytochrome P450 2C19 (Homo sapiens) (UniProt P33261); experiment: Cytochrome P450 Family 2 Subfamily C Member 19 (CYP2C19) small molecule antagonists: luciferase reporter qHTS assay (AID 1671197); further: nearly all actives have a fitted effect of over 65% in size; further: potency means the concentration at half of the fitted maximal effect
# Chain of Cytochrome P450 2C19 (Homo sapiens) (P33261 whole entry, looked up): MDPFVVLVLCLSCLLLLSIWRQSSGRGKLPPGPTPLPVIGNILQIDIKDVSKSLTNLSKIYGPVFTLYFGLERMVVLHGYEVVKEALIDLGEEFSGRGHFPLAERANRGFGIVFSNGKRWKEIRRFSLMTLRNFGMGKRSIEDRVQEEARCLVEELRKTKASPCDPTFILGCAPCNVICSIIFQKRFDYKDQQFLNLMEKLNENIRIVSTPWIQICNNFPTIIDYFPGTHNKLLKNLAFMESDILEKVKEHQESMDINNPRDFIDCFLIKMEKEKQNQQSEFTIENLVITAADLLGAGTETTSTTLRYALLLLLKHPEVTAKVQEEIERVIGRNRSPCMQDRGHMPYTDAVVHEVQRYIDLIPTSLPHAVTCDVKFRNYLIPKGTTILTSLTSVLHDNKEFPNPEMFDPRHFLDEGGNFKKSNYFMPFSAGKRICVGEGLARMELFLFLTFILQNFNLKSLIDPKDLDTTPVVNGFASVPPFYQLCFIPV
# Procedure, shortened: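 First, compounds are pinned into enzyme-substrate mix and held 10 min at room temperature. Second, NADPH regeneration solution is added and plates incubate 1 h at 37C. Third, detection reagent is added and luminescence read after 20 min.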
# [11] = target: Cytochrome P450 2C9 (Homo sapiens) (UniProt P11712); experiment: Cytochrome P450 Family 2 Subfamily C Member 9 (CYP2C9) small molecule antagonists: luciferase reporter qHTS assay (AID 1671198); further: nearly all actives have a fitted effect of over 50% in size; further: potency means the concentration at half of the fitted maximal effect
# Chain of Cytochrome P450 2C9 (Homo sapiens) (P11712 whole entry, looked up): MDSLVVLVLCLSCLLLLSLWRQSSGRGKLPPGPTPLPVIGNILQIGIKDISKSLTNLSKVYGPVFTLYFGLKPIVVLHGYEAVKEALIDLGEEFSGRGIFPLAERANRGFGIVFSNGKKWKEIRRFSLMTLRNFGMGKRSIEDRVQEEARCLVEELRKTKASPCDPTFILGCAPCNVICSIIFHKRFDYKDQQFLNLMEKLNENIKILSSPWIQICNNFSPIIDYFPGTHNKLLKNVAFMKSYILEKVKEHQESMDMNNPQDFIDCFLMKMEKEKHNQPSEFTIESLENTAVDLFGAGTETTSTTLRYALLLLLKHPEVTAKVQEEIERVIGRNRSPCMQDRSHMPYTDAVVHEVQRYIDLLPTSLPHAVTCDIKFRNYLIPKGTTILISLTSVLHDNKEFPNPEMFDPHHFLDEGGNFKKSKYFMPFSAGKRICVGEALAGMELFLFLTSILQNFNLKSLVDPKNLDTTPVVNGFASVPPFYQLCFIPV
# Procedure, shortened: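 CYP2C9 activity was measured with a P450-Glo proluciferin substrate. Enzyme–substrate mix was held with compound for 10 min at room temperature, then NADPH regeneration solution was added for 1 h at 37C. Luciferin product was read as luminescence.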
# [12] = target: Voltage-gated inwardly rectifying potassium channel KCNH2 (Homo sapiens) (UniProt Q12809); experiment: Human Ether-a-go-go-Related Gene (hERG) channel small molecule antagonists: fluorescence cell-based qHTS assay (AID 1671200); further: nearly all actives have a fitted effect of over 50% in size; further: potency means the concentration at half of the fitted maximal effect
# Chain of Voltage-gated inwardly rectifying potassium channel KCNH2 (Homo sapiens) (Q12809 whole entry, looked up): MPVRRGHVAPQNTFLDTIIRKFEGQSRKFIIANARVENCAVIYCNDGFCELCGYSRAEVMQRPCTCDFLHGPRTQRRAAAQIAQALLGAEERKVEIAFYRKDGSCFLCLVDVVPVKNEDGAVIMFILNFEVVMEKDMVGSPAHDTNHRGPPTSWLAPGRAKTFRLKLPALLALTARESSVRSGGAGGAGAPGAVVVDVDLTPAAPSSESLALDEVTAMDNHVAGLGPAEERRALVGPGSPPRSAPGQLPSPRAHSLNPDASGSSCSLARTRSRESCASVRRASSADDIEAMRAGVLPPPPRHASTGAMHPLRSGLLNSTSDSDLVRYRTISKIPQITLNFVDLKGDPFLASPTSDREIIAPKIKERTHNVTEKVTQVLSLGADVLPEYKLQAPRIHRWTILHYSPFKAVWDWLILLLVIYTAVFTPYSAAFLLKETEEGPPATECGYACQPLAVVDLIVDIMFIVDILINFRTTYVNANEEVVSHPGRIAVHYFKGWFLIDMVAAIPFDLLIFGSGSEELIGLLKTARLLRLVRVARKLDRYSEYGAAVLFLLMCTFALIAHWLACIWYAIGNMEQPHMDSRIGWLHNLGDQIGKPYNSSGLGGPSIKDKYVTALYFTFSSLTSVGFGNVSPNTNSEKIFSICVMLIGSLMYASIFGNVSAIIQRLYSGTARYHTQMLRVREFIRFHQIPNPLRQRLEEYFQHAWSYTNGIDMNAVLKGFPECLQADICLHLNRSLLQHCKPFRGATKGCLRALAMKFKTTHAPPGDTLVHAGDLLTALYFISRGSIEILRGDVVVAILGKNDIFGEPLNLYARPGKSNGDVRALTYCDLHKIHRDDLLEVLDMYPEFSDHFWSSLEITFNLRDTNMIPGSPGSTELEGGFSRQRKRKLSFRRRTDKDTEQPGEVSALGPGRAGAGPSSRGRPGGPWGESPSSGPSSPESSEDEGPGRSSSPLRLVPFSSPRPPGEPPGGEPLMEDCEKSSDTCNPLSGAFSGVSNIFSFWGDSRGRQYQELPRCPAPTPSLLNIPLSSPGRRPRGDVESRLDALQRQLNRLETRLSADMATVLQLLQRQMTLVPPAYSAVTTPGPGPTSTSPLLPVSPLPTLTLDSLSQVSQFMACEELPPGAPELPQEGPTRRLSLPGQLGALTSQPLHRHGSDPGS
# Procedure, shortened: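 Kinetic two-minute fluorescence traces, sampled at 1 s, were collected following thallium stimulus of U2OS cells (1000 per well) that had been cultured overnight at 37 C and loaded with FluxOR II.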
# [13] = target: Cytochrome P450 3A4 (Homo sapiens) (UniProt P08684); experiment: Cytochrome P450 Family 3 Subfamily A Member 4 (CYP3A4) small molecule antagonists: luciferase reporter qHTS assay (AID 1671201)
# Chain of Cytochrome P450 3A4 (Homo sapiens) (P08684 whole entry, looked up): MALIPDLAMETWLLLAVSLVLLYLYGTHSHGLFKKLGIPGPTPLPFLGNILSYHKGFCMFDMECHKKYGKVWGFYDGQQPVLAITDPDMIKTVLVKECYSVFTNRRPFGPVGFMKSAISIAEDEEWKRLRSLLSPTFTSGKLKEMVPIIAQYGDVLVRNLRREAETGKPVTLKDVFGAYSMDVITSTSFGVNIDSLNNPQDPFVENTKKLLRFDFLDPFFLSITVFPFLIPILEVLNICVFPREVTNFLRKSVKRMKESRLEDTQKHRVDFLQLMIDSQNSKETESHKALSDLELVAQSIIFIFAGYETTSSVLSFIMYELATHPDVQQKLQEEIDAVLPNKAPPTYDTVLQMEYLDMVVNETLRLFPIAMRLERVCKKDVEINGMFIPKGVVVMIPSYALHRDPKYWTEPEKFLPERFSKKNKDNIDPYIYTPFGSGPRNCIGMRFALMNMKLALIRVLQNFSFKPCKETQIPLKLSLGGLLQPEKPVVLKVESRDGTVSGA
# Procedure, shortened: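 Proluciferin-to-luciferin conversion by CYP3A4, NADPH-regenerated, 1 h RT; luminescence read as RLU. Ketoconazole as control.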
# [14] = target: Nuclear receptor subfamily 1 group I member 2 (Rattus norvegicus) (UniProt Q9R1A7); experiment: Rat pregnane X receptor (rPXR) activation by small molecules, qHTS assay (AID 1346983); conditions: rPXR luciferase reporter cells, One-Glo luminescence, 24 h; max activation: stronger effect = higher value; further: nearly all actives have a fitted effect of over 20% in size
# Chain of Nuclear receptor subfamily 1 group I member 2 (Rattus norvegicus) (Q9R1A7 whole entry, looked up): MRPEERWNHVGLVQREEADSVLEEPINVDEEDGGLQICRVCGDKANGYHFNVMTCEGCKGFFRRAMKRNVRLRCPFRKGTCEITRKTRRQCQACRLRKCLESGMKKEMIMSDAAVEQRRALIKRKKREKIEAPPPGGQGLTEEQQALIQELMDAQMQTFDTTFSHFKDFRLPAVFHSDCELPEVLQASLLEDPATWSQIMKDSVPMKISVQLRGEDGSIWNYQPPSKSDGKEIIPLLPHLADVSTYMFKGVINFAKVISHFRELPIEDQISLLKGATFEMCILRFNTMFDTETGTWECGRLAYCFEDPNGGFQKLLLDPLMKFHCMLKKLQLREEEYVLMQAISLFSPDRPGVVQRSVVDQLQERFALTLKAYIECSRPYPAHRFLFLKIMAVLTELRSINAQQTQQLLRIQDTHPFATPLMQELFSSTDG
# Procedure, shortened: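 Cell-based rPXR luciferase reporter assay, 2,000 cells per well, rested 5hr at 37 C before compound addition in DMSO, then 24 hr at 37 C. One-Glo reagent was added and luminescence read after 30 min at room temperature.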
# [15] = target: Cytochrome P450 1A2 (Homo sapiens) (UniProt P05177); experiment: Cytochrome P450 Family 1 Subfamily A Member 2 (CYP1A2) small molecule antagonists: luciferase reporter qHTS assay (AID 1671199); further: nearly all actives have a fitted effect of over 50% in size; further: potency means the concentration at half of the fitted maximal effect
# Chain of Cytochrome P450 1A2 (Homo sapiens) (P05177 whole entry, looked up): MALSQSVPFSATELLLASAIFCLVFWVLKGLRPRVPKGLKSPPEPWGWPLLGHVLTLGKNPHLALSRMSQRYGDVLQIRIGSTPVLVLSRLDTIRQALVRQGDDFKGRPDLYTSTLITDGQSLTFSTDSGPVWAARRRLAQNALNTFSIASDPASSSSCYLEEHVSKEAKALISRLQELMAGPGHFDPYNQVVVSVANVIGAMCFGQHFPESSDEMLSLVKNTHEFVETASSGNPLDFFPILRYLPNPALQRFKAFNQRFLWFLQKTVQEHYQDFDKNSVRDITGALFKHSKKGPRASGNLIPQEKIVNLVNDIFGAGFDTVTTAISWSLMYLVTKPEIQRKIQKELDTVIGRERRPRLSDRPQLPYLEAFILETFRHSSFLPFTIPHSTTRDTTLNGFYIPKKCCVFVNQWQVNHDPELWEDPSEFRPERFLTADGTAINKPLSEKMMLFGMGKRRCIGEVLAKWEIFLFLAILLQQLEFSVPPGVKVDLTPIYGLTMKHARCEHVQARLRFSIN
# Procedure, shortened: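 Steps: enzyme-substrate mix dispensed; test compounds and furafylline control pinned in; 10 min room temperature; NADPH regeneration solution added, 1 h; reaction stopped with luciferin detection reagent; luminescence read after 20 min.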
Compound,Potency [1],Potency [2],Potency [3],Potency [4],Potency [5],Potency [6],Potency [7],Potency [8],Potency [9],Potency [10],Potency [11],Potency [12],Potency [13],max activation [14],Potency [15]
C[C@]12CC[C@H]3[C@@H](CCC4=CC(=O)CC[C@@]43C)[C@@H]1CC[C@@H]2C(=O)CO,inactive,inactive,inactive,inactive,inactive,21.7 µM (active) and inactive,inactive,inactive,inactive,7.1 µM (active) and 8.71 µM (active),39.9 µM (active) and 27.5 µM (active),inactive,inactive,–,–
Cc1c(C(N)=O)cc([N+](=O)[O-])cc1[N+](=O)[O-],inactive,inactive,inactive,inactive,inactive,–,inactive,inactive,inactive,inactive,inactive,inactive,inactive,0.724% (inactive),inactive
O=C(c1ccccc1)c1ccccc1O,inactive,inactive,inactive,inactive,inactive,inactive,–,–,40.9 µM (active),3.65 µM (active) and 22.4 µM (active),40.9 µM (active) and 63.3 µM (active),inactive,inactive,–,11.5 µM (active) and 15.9 µM (active)
CN1C(C(=O)Nc2ccccn2)=C(O)c2ccccc2S1(=O)=O,inactive,inactive,inactive,inactive,inactive,–,inactive,inactive,40.3 µM (active) and inactive,inactive,12.7 µM (active) and 13.8 µM (active),inactive,inactive,-2.52% (inactive),inactive
CC1=CCC(C(C)(C)O)CC1 (stereo not drawn),inactive,inactive,inactive,inactive,inactive,–,inactive,inactive,inactive,inactive,inactive,inactive,inactive,-1.16% (inactive),inactive
CNCCCC12CCC(c3ccccc31)c1ccccc12,27.3 µM (active),27.3 µM (active),61.1 µM (active) and inactive,inactive,61.1 µM (active),–,–,–,–,–,–,–,–,–,–
CCCCCCCCCCCO,inactive,inactive,inactive,inactive,inactive,inactive,–,–,inactive,20.5 µM (active) and inactive,–,inactive,inactive,–,–
CC(C)OC=O,inactive,inactive,inactive,inactive,inactive,inactive,–,–,inactive,inactive,inactive,inactive,inactive,–,inactive
CC(C)OC(=O)C(C)(C)Oc1ccc(C(=O)c2ccc(Cl)cc2)cc1,inactive,inactive,54.5 µM (active),inactive,inactive,27.3 µM (active),–,–,inactive,8.94 µM (active) and 5.49 µM (active),3.56 µM (active) and 1.74 µM (active),27.5 µM (active) and 8.49 µM (active),inactive,–,35.6 µM (active)
C[C@]12CCC(=O)C=C1CC[C@@H]1[C@@H]2C(=O)C[C@@]2(C)[C@H]1CC[C@]2(O)C(=O)CO,inactive,inactive,inactive,inactive,inactive,–,inactive,inactive,inactive,25.2 µM (active),inactive,inactive,inactive,0.346% (inactive),inactive
c1cc(-c2ccncc2)ccn1,inactive,inactive,inactive,inactive,inactive,inactive,–,–,–,35.9 µM (active),40.3 µM (active) and 35.6 µM (active),inactive,inactive,–,40.3 µM (active) and 35.6 µM (active)
CC(=O)C1(C)CC2=C(CCCC2(C)C)CC1C (stereo not drawn),inactive,inactive,inactive,inactive,inactive,inactive,–,–,inactive,inactive,inactive,inactive,inactive,–,inactive
Cc1cccc(N(C)C(=S)Oc2ccc3ccccc3c2)c1,inactive,inactive,inactive,inactive,inactive,17.2 µM (active) and 11.9 µM (active),5.01 µM (active),8.91 µM (active),inactive,1.26 µM (active) and 977 nM (active),8.94 µM (active) and 6.92 µM (active),–,–,2.58% (inactive),10 µM (active) and 9.77 µM (active)
O=CCc1ccccc1,inactive,inactive,inactive,inactive,inactive,inactive,–,–,inactive,19.9 µM (active) and 5.64 µM (active),25 µM (active) and 5.03 µM (active),inactive,inactive,–,39.9 µM (active)
